# ssDAF12 agonist: S. stercoralis DAF-12 activation, primary screen | hit rate 1% among 370,000 | activation, % at 6.8 µM | HEK293 ssDAF-12/GRIP1 lit1-tk-luc reporter, luminescence; % of 3 µM dafachronic acid response;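 active = activation above the mean over all tested compounds plus 3 SD, cut at about 0.9% in these data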
# hcDAF12 agonist: activators of H. contortus DAF-12 nuclear receptor | HEK293 hcDAF-12 lit1-tk-luc reporter, luminescence; 0% DMSO, 100% Δ7-dafachronic acid | activation, % at 6.8 µM | hit rate 1.4% among 370,000 | AID 652067;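 active = activation above the mean of all tested compounds plus 3 SD, cut at about 5.5% in these data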
# DAX1 inh-1: inhibits human nuclear receptor DAX1 | P51843 | HEK293 Gal4-DAX1 luciferase reporter, luminescence | inhibition, % at 6.75 µM | hit rate 0.99% among 340,000;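 active = inhibition above the mean over all tested compounds plus 3 SD, cut at about 4.2% in these data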;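 also: inhibition shows as a rise in luminescence from relieved DAX1 repression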
# hgDAF-12 ag: agonists of H. glycines DAF-12 nuclear receptor | HEK293 GAL4-hgDAF12 UAS-luciferase reporter, agonist luminescence; normalized to butyrate control | activation, % at 6.8 µM | hit rate 1.8% among 370,000 | AID 687014;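 active = activation above a cutoff set at the mean of all screened compounds plus 3 SD, cut at about 10% in these data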
# DAX1 inh-2: DAX1 (NR0B1) inhibition, primary screen | AID 652010 | inhibition, % at 6.8 µM | HEK293T StAR-luciferase reporter, SF-1/DAX-1 repression relief | hit rate 1.1% among 370,000;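 active = inhibition above the mean over all tested compounds plus 3 SD, cut at about 3.6% in these data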;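 also: higher inhibition means more luminescence from relief of DAX-1 repression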
# hgDAF12 ag: hgDAF-12 agonism, confirmation assay. shares compounds with hgDAF-12 ag. HEK293 GAL4-hgDAF12 luciferase reporter, agonist mode; percent of butyrate response. activation, % at 6.8 µM. hit rate 80% among 3,300;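 active = mean activation over triplicate wells above the hit cutoff derived from the earlier primary screen, cut at about 11% in these data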
# LXR ag 2: LXR-beta agonism as DAF-12 counter-screen. HEK293 Gal4-LXR luciferase reporter, 24 h. AID 743051. 3,300 tested, under 10 active. shares compounds with hgDAF-12 ag. activation, % at 6.8 µM;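 active = mean activation of the triplicate above a set limit carried over from the primary screen, none filed active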
# Target sequence (P55055 whole entry, looked up, the tested form may be a part): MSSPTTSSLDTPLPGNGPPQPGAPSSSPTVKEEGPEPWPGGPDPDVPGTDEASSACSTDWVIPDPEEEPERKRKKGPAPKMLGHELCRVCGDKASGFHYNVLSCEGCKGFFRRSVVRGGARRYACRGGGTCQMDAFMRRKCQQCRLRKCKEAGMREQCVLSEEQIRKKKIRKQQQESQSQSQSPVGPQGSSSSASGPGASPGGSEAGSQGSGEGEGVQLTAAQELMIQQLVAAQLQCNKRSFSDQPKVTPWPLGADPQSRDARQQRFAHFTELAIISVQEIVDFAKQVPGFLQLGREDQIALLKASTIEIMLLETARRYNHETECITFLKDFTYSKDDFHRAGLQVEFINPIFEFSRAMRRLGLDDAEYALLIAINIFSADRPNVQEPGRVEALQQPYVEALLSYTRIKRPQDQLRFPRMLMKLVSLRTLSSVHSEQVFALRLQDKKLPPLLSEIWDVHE
# Hits are given with their value; - = inactive; . = no result shown. Rows were chosen to be rich in hits. Some 4.1% of all compounds tested hit in one or more screens of this group.
SMILES,ssDAF12 agonist,hcDAF12 agonist,DAX1 inh-1,hgDAF-12 ag,DAX1 inh-2,hgDAF12 ag,LXR ag 2
O=c1c2ccccc2nnn1COc1cccc(Cl)c1,-,-,-,13,-,-,-
O=C(NC1CCCC1)c1cc(-c2cccs2)on1,-,6.1,4.7,47.4,-,42.7,-
CCOc1ccc(NC(=O)CN(c2ccc(OC)cc2)S(C)(=O)=O)cc1,-,-,-,-,-,.,.
O=C(CSc1nc2ccccc2[nH]1)c1ccccc1F,-,5.8,-,16,-,12,-
N#Cc1cnn2cc(-c3ncc(C(F)(F)F)cc3Cl)cnc12,-,-,-,-,-,.,.
O=C1c2ccccc2NC(c2ccccc2)N1/N=C/c1ccccc1 (stereo unspecified),-,-,-,15,-,15,-
Cc1cccc2c1-c1sc(C(=O)Nc3nccs3)cc1CO2,-,-,-,19.3,-,14.4,-
CC(=O)NC1CCCCN(Cc2ccc(Cl)cc2)C1=O (stereo unspecified),-,-,.,-,-,.,.
Cc1ccc(NC(=O)NNC(=O)CCn2nc(C)c([N+](=O)[O-])c2C)cc1C,-,-,.,-,-,.,.
Clc1ccc2nc(CSCc3ccccc3)cn2c1,0.9,-,-,19,4.0,14,-
O=C1NC(=Nc2ccccc2)S/C1=C/c1cccs1,-,-,-,15,-,-,-
O=C(Nc1ccccc1C(=O)N/N=C/c1ccncc1)c1ccccc1,-,-,-,14.2,-,12.0,-
O=c1c2c(nc3cc(-c4ccc(F)cc4)[nH]n13)CCC2,-,6.4,-,15,4.1,17,-
O=C(O)Cc1c[nH]c2ccccc12,-,-,-,-,-,.,.
Cc1ccc(-c2cc(N)n(-c3ccc(F)cc3)n2)cc1,-,-,-,15,4.3,-,-
CC(C)C[C@H]1CNC(=S)N1CC1CCN(CCC2CCCC2)CC1,-,-,-,-,-,.,.
Cc1cccc(/N=C/c2sc3ccccc3c2O)n1,-,-,-,-,-,.,.
CCOc1ccc2nc(NC(=O)CCC(=O)c3cccs3)sc2c1,-,-,-,13,-,15,-
O=C1NC(=O)C(=Cc2ccc(Cl)cc2Cl)S1,-,-,-,18,4.4,14,-
CC1SC(C)C(=O)N(CC(=O)Nc2ccc3c(c2)OCO3)C1=O (stereo unspecified),-,-,-,14,-,-,-
O=C(Nc1ccccc1)c1ccc2c(c1)OCCO2,-,5.8,-,13,-,13,-
CCn1c2ccccc2c2cc(NC(=O)COC(=O)c3ccc(F)cc3F)ccc21,-,-,.,-,-,.,.
COc1ccc(NC(=S)N/C(=N/CS(=O)(=O)c2ccccc2)c2ccccc2)cc1,-,-,-,14,-,-,-
NS(=O)(=O)c1ccc(CCNCc2ccccc2OCc2ccc(Cl)cc2)cc1,-,-,-,-,-,.,.
CCc1ccc(C(=O)COC(=O)C2CCN(c3ccc(C(F)(F)F)cn3)CC2)cc1,-,-,-,-,-,.,.
SMILES,ssDAF12 agonist,hcDAF12 agonist,DAX1 inh-1,hgDAF-12 ag,DAX1 inh-2,hgDAF12 ag,LXR ag 2
C[C@H](CO)N1C[C@H](C)[C@@H](CN(C)C(=O)Nc2ccnc(N3CCOCC3)c2)OCc2cn(nn2)CCCC1=O,-,-,.,-,-,.,.
CC(=O)N1c2cc(S(=O)(=O)N3CCN(c4ccccc4F)CC3)c(Br)cc2CC1C (stereo unspecified),-,-,.,-,-,.,.
O=C(OCC(=O)N1CCCC1=O)c1nc(Cl)c(Cl)c(Cl)c1Cl,-,-,-,-,-,.,.
CC(C)(C)c1ccc(C(=O)Nc2cccnc2)cc1,1.5,5.9,-,16,-,13,-
CC1CCN(C(=O)CCc2nnc(-c3ccccc3)o2)CC1,-,-,-,14,-,11,-
O=C1CCCC(O)=C1N=Nc1ccc2c(c1)OCO2,-,5.9,-,14.5,-,-,-
CC(=Nc1ccc(Br)cc1)c1sc2ccccc2c1O,-,6.0,-,13,-,21,-
O=C(OCc1nc2ccccc2s1)c1ccc([N+](=O)[O-])o1,.,.,-,.,.,.,.

# Screening results deposited in PubChem by The Scripps Research Institute Molecular Screening Center.
